Compound activity (PubChem BioAssay)
Shown are actives, neighbours in structure and some others; about 9.4% of the full set was active somewhere.
FLuc counter – inhibits or activates purified firefly luciferase, miR-21 counter-screen; P08659; purified FLuc, Km substrates, luminescence inhibition; Potency, µM (titrated, usually from 57.5 µM), for the others: at the top dose activity change, negative = inhibition, usual class: inhibitors; actives 6.9% (n = 360,000);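 note: plate controls were vehicle for no effect and reference inhibitor for full effect; nearly all actives have a fitted effect of over 55% in size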
Target sequence (P08659 whole entry, looked up): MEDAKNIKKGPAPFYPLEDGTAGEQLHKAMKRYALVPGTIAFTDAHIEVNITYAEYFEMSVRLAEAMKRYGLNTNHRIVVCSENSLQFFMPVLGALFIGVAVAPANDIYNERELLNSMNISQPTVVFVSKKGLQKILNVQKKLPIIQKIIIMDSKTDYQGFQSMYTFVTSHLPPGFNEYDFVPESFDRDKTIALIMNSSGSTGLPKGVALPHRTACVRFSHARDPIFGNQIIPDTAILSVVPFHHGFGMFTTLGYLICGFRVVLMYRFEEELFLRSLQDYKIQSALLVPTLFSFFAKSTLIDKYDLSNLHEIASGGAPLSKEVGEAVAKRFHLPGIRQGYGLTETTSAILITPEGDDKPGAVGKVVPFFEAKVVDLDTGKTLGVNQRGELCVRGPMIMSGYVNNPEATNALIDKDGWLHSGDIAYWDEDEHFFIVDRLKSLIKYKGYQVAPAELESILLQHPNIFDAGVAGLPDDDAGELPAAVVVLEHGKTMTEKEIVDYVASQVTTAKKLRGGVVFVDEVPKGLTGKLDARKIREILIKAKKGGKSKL
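Biochemical qHTS of compounds, final roughly 60 µM downward over six points, against 10 nM purified firefly luciferase using Km concentrations of substrates (10 uM D-luciferin, 10 uM ATP) in Tris acetate pH 7.5 buffer; luminescence output.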
ELG1 genotox – induces genotoxicity in HEK293T cells with luciferase-tagged ELG1; actives 1.3% (n = 330,000); Potency, µM (top dose mostly 46 µM), inactives show top-dose activity change, positive = activation, usual class: activators; HEK293T ELG1-luciferase reporter, luminescence, 16 h; note: % of control where 0% means no effect; nearly all actives have a fitted effect of over 60% in size
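HEK293T cells expressing luciferase-tagged ELG1 were treated with compound or DMSO for 16 hr at 37°C. Luciferase activity was then read after 30 min with ONE-Glo at room temperature; rising signal flags genetic stress.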
Rab9 promoter act – activators of Rab9 promoter. Huh7 Rab9 promoter-luciferase reporter, luminescence, 24 h. Potency, µM (titrated, usually from 9.22 µM), for inactives: at the highest dose activation, negative = inhibition, most hits filed as activators. actives 2.8% (n = 320,000). AID 485297; note: % of control where 0% means no effect; nearly all actives have a fitted effect of over 60% in size
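Huh7 reporter line, Rab9 promoter upstream of luciferase. Compound exposure 24 h at 37 °C in reduced-serum medium with 10% FBS. Read-out: luminescence.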
ELG1 DNA repair – inhibitors of ELG1-dependent DNA repair in HEK293T cells; HEK293T ELG1-luciferase reporter, luminescence, 16 h; DNA damage induced by 5-fluorouridine; Potency, µM (series often up to 46.1 µM), without a hit: at the top dose activity change, negative = inhibition, hits mostly inhibitors; actives 2.3% (n = 330,000); AID 504467; note: % is set by controls: 0 for no effect and ±100 for the full control effect; nearly all actives have a fitted effect of over 55% in size
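Cells (2,000 per well) received 5-fluorouridine plus test compound or DMSO and were incubated 16 hr at 37 °C, 5% CO2. Luciferase activity was read by luminescence 30 min after ONE-Glo addition; signal suppression marked inhibition of damage-induced ELG1 function.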
NPC1 promoter act – activators of NPC1 promoter. Huh7 NPC1 promoter luciferase reporter, 24 h. actives 2.4% (n = 320,000). Potency, µM (highest dose often 9.22 µM), without a hit: top-dose activation, most hits filed as activators; note: % of control where 0% means no effect; nearly all actives have a fitted effect of over 60% in size
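Huh7 cells stably carrying NPC1 promoter–luciferase, plated in Opti-MEM with 10% FBS for 2 h, were exposed to compound in DMSO for 24 h at 37 °C; luciferase reagent was added for 10 min and luminescence read.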
SMN2 splice enh – enhancers of SMN2 splice variant expression. HEK293 SMN2-luciferase splicing reporter, luminescence, 30-36 h. Potency, µM (series often up to 46.1 µM), without a hit: top-dose activity change, positive = activation, actives largely listed as activators. actives 2.8% (n = 210,000). AID 1458; note: % of control where 0% means no effect; nearly all actives have a fitted effect of over 55% in size
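qHTS luciferase splicing reporter: luminescence rises when SMN2 exon 7 is included in transfected HEK293 cells. Compound exposure lasted 30-36 h at 37C, with 4.5 mM final sodium butyrate as control, followed by a ONE-Glo read.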
Numbers without * were called inactive; ? = inconclusive; . = no result shown; [ ] = remark or other dose. Calls come from the whole dose curve; as a rule, active = well fitted curve in the direction sought with a large enough effect; inconclusive = small, poorly fitted or top-dose-only effect, or another doubt; inactive = no such curve, though single readings can be large; an effect the other way counts as inactive or inconclusive. Potency is the fitted concentration of half-maximal effect.

SMILES	FLuc counter	ELG1 genotox	Rab9 promoter act	ELG1 DNA repair	NPC1 promoter act	SMN2 splice enh
CCOC(=O)c1cnc(Nc2ccccc2)nc1C(F)(F)F	23.9µM*	19.2%	16.9%	?	24.7%	.
COCCNC(=O)c1cc2sc3ccccc3c2s1	10.7µM*	14.6µM*	2.82µM*	?	?	14.1µM*
Cc1c(C(=O)NCc2ccco2)oc2ccc(Br)cc12	?	-0.6%	16.5%	?	18.8%	.
CCOc1ccc(NC(=O)Cc2ccccc2)c([N+](=O)[O-])c1	-17.7%	6.6%	10.2%	?	1.6%	0.7%
C1CCCC1	.	.	.	.	.	-1.7%
CCOC(=O)Cn1nc(NC(=O)c2ccc(C(=O)OC)cc2)cc1C	10.7µM*	17.8%	16.6%	25.3%	?	.
O=C(COc1ccc(S(=O)(=O)NCc2ccccc2)cc1Cl)NCc1ccncc1	-2.0%	-2.8%	?	-18.2%	-0.6%	.
Cc1cccc(N2CCN(C(=O)C3CCN(S(=O)(=O)c4c(C)noc4C)CC3)CC2C)c1 (stereo not drawn)	1.1%	-5.4%	-1.6%	20.6µM*	-0.7%	-38.8%
CCCCC(=O)Nc1cccc(-c2nnc(-c3ccccc3)o2)c1	?	-1.9%	18.8%	?	8.3%	?
CC(C)Oc1cccc(C(=O)Nc2ccc(-c3nc4cc(Cl)cc(Cl)c4o3)cc2)c1	-5.1%	.	.	.	.	-1.9%
Cc1ccc(C(=O)Nc2ccccc2-c2ccccc2)o1	?	-1.7%	-3.3%	8.7%	-1.2%	24.8%
CCOC(=O)c1cnc(-c2ccccc2)nc1C(F)(F)F	?	3.4%	5.6%	14.0%	-2.2%	-3.7%
CCOc1ccc(C(=O)c2oc3ccccc3c2NC(=O)Cc2coc3ccc(CC)cc23)cc1	0.3%	.	.	.	.	7.5%
Cc1cc(C(=O)COC(=O)C(C)NC(N)=O)c(C)n1Cc1ccco1 (stereo not drawn)	13.5µM*	16.7%	28.4%	?	4.5%	3.6%
COc1ccc(NC(=O)CNC(=O)c2nn(-c3ccc(OC)c(OC)c3)c(=O)c3ccccc23)c(OC)c1	-1.8%	0.0%	3.8%	?	-0.5%	.
COc1ccc(-c2coc3cc(OC(C)=O)cc(OC(C)=O)c3c2=O)cc1	.	.	.	.	.	8.91µM*
O=[N+]([O-])c1ccc(COn2nnc3ccccc32)cc1	-2.5%	10.8%	29.5%	?	11.8%	-7.1%
CCOc1ccc(NC(=O)CSc2nnc(CC)c(CC)n2)cc1	-9.5%	.	.	.	.	.
CCOc1ccc(S(=O)(=O)/N=C(\N)c2ccccc2)cc1	5.7%	-10.1%	-7.9%	23.1µM*	1.3%	.
COc1ccc(-c2nc3sc(CCNC(=O)C(=O)Nc4ccccc4C#N)c(C)n3n2)cc1	2.0%	.	.	.	.	.
O=C(Nc1ccc(N2CCOCC2)c(Cl)c1)c1ccc(F)cc1	13.5µM*	2.0%	2.51µM*	?	?	11.2µM*
O=C(CN1C(=O)CCC1=O)Nc1nc(-c2nc3ccccc3s2)cs1	10.7µM*	?	2.82µM*	?	?	12.6µM*
Nc1ccc(O)cc1C(=O)OCC(=O)c1ccc(C2CCCCC2)cc1	2.69µM*	?	3.3%	?	-6.1%	-29.6%
O=C(CCCCCNC(=O)N1CCn2c1nc1ccccc12)NCc1ccccc1Cl	15.1µM*	-3.4%	0.2%	-27.6%	-7.3%	.
CCOc1ccc(OCC)c(NC(=O)Cn2nc(CC)n3c(cc4sccc43)c2=O)c1	-1.8%	.	.	.	.	1.9%
SMILES	FLuc counter	ELG1 genotox	Rab9 promoter act	ELG1 DNA repair	NPC1 promoter act	SMN2 splice enh
CC(=O)Nc1nc(-c2ccc3ccccc3c2)cs1	1.35µM*	?	1.12µM*	?	0.631µM*	.
O=C(O)COc1ccc2c(-c3ccccc3)cc(=O)oc2c1	19µM*	10.2%	16.3%	16.6%	10.5%	?
COc1ccccc1NC(c1ccc(Cl)cc1)c1nnc(-c2cccc(F)c2)o1 (stereo not drawn)	?	.	.	.	.	-5.1%
O=C(NCc1ccco1)c1c[nH]c2ccc(S(=O)(=O)Nc3ccc(F)cc3F)cc2c1=O	?	.	.	.	.	-8.9%
Cc1ccc2oc(C(=O)Nc3ccc(S(=O)(=O)Nc4nccc(C)n4)cc3)cc(=O)c2c1	-16.4%	.	.	.	.	2.3%
O=C(N/N=C/C=C/c1ccccc1)c1ccncc1	-9.9%	1.3%	-4.8%	?	-0.1%	0.7%
Cc1ccccc1CN1C(=O)c2ccccc2S(=O)(=O)c2ccc(C(=O)OCC3CCCO3)cc21 (stereo not drawn)	-7.7%	.	.	.	.	.
Cc1ccc(-c2noc(-c3ccccc3F)n2)cc1	0.849µM*	2.59µM*	2µM*	?	?	12.6µM*
Cc1ccc(NC(=O)/C(Cl)=C/c2ccccc2)cc1C	0.757µM*	?	2.51µM*	?	1.78µM*	?
Cc1ccc(C(=O)/C=C/c2ccccc2)o1	2.39µM*	-1.0%	-4.4%	?	-3.5%	-21.7%
CC(=O)c1c(C)[nH]c(C(=O)Nc2nc(-c3ccc(Cl)cc3)cs2)c1C	-6.6%	-13.2%	-2.7%	?	-2.4%	-45.0%
CC(=O)c1ccc(NC(=O)N2CCN(c3cccc(Cl)c3)CC2)cc1	3.0%	-6.7%	-5.6%	?	-0.2%	-0.9%
Cc1nc(N2CCN(c3ccccc3)CC2)nc2c1C(=O)CCC2	4.3%	-20.6%	-5.2%	?	0.0%	-12.6%
COc1cc(NC(=O)c2c(OC)cccc2OC)ccc1NC(=O)c1cc2ccccc2o1	?	14.6µM*	?	?	?	.
O=C(NCCc1csc(-c2cccnc2)n1)c1ccc(Cl)cc1	9.53µM*	-2.6%	-0.7%	-9.0%	-1.6%	.
CCc1ccc2ncc3c(-c4ccc(F)cc4)nn(CC(=O)NC4CCCCC4)c3c2c1	1.1%	.	.	.	.	.
CCc1ccccc1-n1c2c(cc(-c3nc(-c4ccc(Cl)cc4)cs3)c1=O)C(=O)CC(C)(C)C2	-7.8%	.	.	.	.	0.6%
CCOc1ccc(-c2noc(CCC(=O)O)n2)cc1	12µM*	5.6%	-13.4%	?	-3.6%	11.2%
O=C(C1=C[C@H](c2ccccc2)C[C@H](OCc2ccc(CO)cc2)O1)N1CCN(Cc2ccc3c(c2)OCO3)CC1	0.8%	-10.9%	1.1%	8.2µM*	-0.9%	.
Cc1cccn2c(=O)c(C(=O)NCCc3ccc(S(N)(=O)=O)cc3)c(O)nc12	3.5%	.	.	.	.	-12.8%
